Source: PubChem BioAssay

Experiment: S6 kinase pathway phospho-S6 level changes – cell-based, A549, cytoblot, luminescence, serum-stimulated, primary screen (AID 1158);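 also: serum-stimulated A549 lung adenocarcinoma cells; signal is phosphorylated S6 detected by cytoblot immunostaining with HRP secondary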
Settings: 5 h, higher = more signal
Compound Cc1cc2c(nc1C)CCCCN2CC(C)ON=C[C@@H](C)[C@H](OCc1ccccc1)C(C)C (stereo partly specified) has a z-score of -0.732.
In the case of CO[C@@H]1C=CCC(=O)N2CCC[C@H]2C(=O)OC[C@@H](C)C(=O)OC[C@H]1C, the z-score is reported as 0.467.
CO[C@@H]1C=CCC(=O)N[C@@H](C)C(=O)OC[C@@H](OC)[C@H](C)CCCC(=O)OC[C@H]1C gave a z-score of -0.417.
Work on COc1ccc(COC(=O)NN=C2C[C@@H](O)[C@@H](O)[C@@H]3[C@@H]4C(=O)N(c5ccc(F)cc5F)C(=O)[C@@H]4CC[C@H]23)cc1 yielded a z-score of -0.434.
In the case of CC(C)[C@@H](OCc1ccccc1)[C@H](C)C=NOC[C@@H](O)COCc1ccco1, the z-score is reported as 0.0388.
O=C1[C@H]2[C@H]3[C@H](O)[C@H](O)CC(=NOCc4ccccc4)[C@@H]3CC[C@H]2C(=O)N1C[C@@H]1CCCO1 gave a z-score of -0.0701.
Compound CC(C)=CCCC(C)=CCON=C1C[C@@H](O)[C@@H](O)[C@@H]2[C@@H]3C(=O)N(C(C)(C)C)C(=O)[C@@H]3CC[C@H]12 has a z-score of -0.443.
With CCOC(=O)[C@H](Cc1ccccc1)NC(=O)CCC1CC(OC(=O)NCCc2ccc(F)cc2)CC2(CCCC(COC(=O)NCCc3ccccc3OC)O2)O1 (stereo partly specified) the z-score was 0.392.
COc1ccc(COC(=O)NN=C2C[C@@H](O)[C@@H](O)[C@@H]3[C@@H]4C(=O)N(C5CCCCC5)C(=O)[C@@H]4CC[C@H]23)cc1 showed a z-score of 0.173.
With CC(C)=CCCC(C)=CCON=C1C[C@@H](O)[C@@H](O)[C@@H]2[C@@H]3C(=O)N(C4CCCCC4)C(=O)[C@@H]3CC[C@@H]12 the z-score was -0.367.
COC(=O)[C@@H]1CC[C@H](C)[C@@H](c2ccc(C)cc2)N1C(=O)c1ccc(C=NO[C@@H]2O[C@H](COC(C)=O)[C@@H](OC(C)=O)[C@H](OC(C)=O)[C@H]2OC(C)=O)cc1 showed a z-score of 1.02.
